# Compounds without any hit were thinned out: in the full panel of roughly 83,000, 20% have a hit.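 Activity criterion: percent growth below 10, measured after cells in 96-well plates were exposed to a single compound concentration for 48 hours.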 Values without a mark were called inactive. Calls of active or inactive are those of the source.
# Tests used:
# Test in all cases: NCI-60 one-dose screen, 48 h (100 = growth as untreated, 0 = no growth, -100 = all killed)
# A549/ATCC NSCLC = conditions: 10 µM unless noted
# DU-145 prostate = conditions: 10 µM unless noted
# K-562 leukemia = conditions: 10 µM unless noted
# RXF 393 renal = conditions: 10 µM unless noted
# UACC-257 melanoma = conditions: 10 µM unless noted
# HT29 colon = conditions: 10 µM unless noted
# SNB-75 CNS = conditions: 10 µM unless noted
# SK-MEL-5 melanoma = conditions: 10 µM unless noted
# UACC-62 melanoma = conditions: 10 µM unless noted
# SK-MEL-2 melanoma = conditions: 10 µM unless noted
# ACHN renal = conditions: 10 µM unless noted
# A498 renal = conditions: 10 µM unless noted
# HL-60(TB) leukemia = conditions: 10 µM unless noted
# MOLT-4 leukemia = conditions: 10 µM
# OVCAR-8 ovarian = conditions: 10 µM unless noted
# OVCAR-5 ovarian = conditions: 10 µM unless noted
# HS 578T breast = conditions: 10 µM unless noted
# NCI/ADR-RES ovarian = conditions: 10 µM unless noted
# T-47D breast = conditions: 10 µM unless noted
# PC-3 prostate = conditions: 10 µM unless noted
SMILES,growth (A549/ATCC NSCLC),growth (DU-145 prostate),growth (K-562 leukemia),growth (RXF 393 renal),growth (UACC-257 melanoma),growth (HT29 colon),growth (SNB-75 CNS),growth (SK-MEL-5 melanoma),growth (UACC-62 melanoma),growth (SK-MEL-2 melanoma),growth (ACHN renal),growth (A498 renal),growth (HL-60(TB) leukemia),growth (MOLT-4 leukemia),growth (OVCAR-8 ovarian),growth (OVCAR-5 ovarian),growth (HS 578T breast),growth (NCI/ADR-RES ovarian),growth (T-47D breast),growth (PC-3 prostate)
S=P(NC1CCCCC1)(N1CC1)N1CC1,101%,108%,61.4%,102%,116%,101%,93.2%,97%,91.4%,114%,103%,96.2%,91.3%,99.1%,104%,104%,114%,111%,106%,
COC(C)(C)CCC[C@H](C)C/C=C/C(C)=C/C(=O)OC(C)C,98.5%,113%,85.3%,104%,101%,88%,118%,,96.6%,97.1%,109%,110%,79.8%,90%,98.2%,128%,119%,91.7%,75.7%,88.7%
CCCCNCCc1ccccn1,100%,113%,90.4%,113%,94.5%,102%,104%,111%,109%,87.3%,101%,95.5%,99.1%,97.5%,102%,101%,107%,105%,97.2%,96%
CCC1([N+](=O)[O-])COP(=O)(NCc2cccnc2)OC1 (stereo unspecified),102%,103%,106%,106%,113%,116%,104%,107%,105%,111%,113%,94.3%,107%,111%,108%,99.7%,107%,112%,,106%
O=C(O)c1nn(Cc2ccc(Cl)cc2)c2ccccc12,102%,120%,104%,123%,93.1%,118%,95.9%,97.2%,102%,114%,117%,96.5%,103%,111%,92.7%,108%,105%,112%,104%,98.7%
COc1ccc(OC)c(/C=C(/C)[N+](=O)[O-])c1,75.8%,6.46% (active),4.29% (active),-18.5% (active),0.553% (active),-29% (active),77.2%,64.6%,63.4%,56.4%,-27.7% (active),110%,62.3%,0.523% (active),13.1%,108%,70.6%,81.1%,19.9%,52.6%
CC(N)Cc1ccc(O)cc1 (stereo unspecified),103%,112%,94.8%,112%,94.6%,98.4%,107%,103%,105%,94.8%,108%,80.7%,90.2%,83.4%,101%,104%,103%,103%,98.3%,98.8%
CC1(C)N=C(N)N=C(N)N1c1ccc(OCCCCOc2ccc(S(=O)(=O)F)cc2)c(Cl)c1,11.2%,24.6%,16.8%,27.9%,,8.74% (active),38.3%,9.68% (active),17.2%,38.6%,25.2%,29.3%,19.3%,26.7%,13.5%,30.7%,60.3%,103%,25.9%,5.85% (active)
